Consider 35 compounds from PubChem BioAssay (Tox21).

Values joined by “and” are separate entries in the source; they are usually repeats but may differ in a detail not shown here. Equal entries are not always repeated. Unmarked numbers belong to inactive results. Inconclusive results are not listed. Active and inactive are the calls of the source. Unless noted, calls follow the shape of the full dose curve.

The nature of assay [1]: qHTS assay to identify small molecule agonists of the estrogen receptor beta (ER-beta) signaling pathway - cell viability counter screen (AID 1259380; active = well fitted curve in the direction sought with a large enough effect in the repeat runs; an effect the other way counts as inactive or inconclusive; also: nearly all actives have a fitted effect of over 30% in size; also: potency is read from the fitted curve at half-maximal effect). The gist of the method: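 Same-well viability counter screen. Cells: ER-beta-UAS-bla HEK293T, plated 6 hr before compound, in 2% charcoal-stripped FBS. Compound exposure 16 hr, 37C; viability by CellTiter-Glo luminescence after 30 min at room temperature.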

Assay [2] concerns the target Androgen receptor (Homo sapiens) (UniProt P10275). Put plainly: qHTS assay to identify small molecule agonists of the androgen receptor (AR) signaling pathway in the presence of an antagonist (AID 1259381). Also: nearly all actives have a fitted effect of over 15% in size. The gist of the method:
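Cells are MDA-kb2 (human breast carcinoma, MMTV-luc, AR/GR responsive). Nilutamide is present at 3.0uM final throughout; compounds are added at 15 concentrations and incubated 16hr at 37C before ONE-Glo luminescence detection.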
For orientation: qHTS replaces the single test concentration by a dilution series.

Assay [3] addresses Estrogen receptor (Homo sapiens) (UniProt P03372). Put plainly: qHTS assay to identify small molecule agonists of the estrogen receptor alpha (ER-alpha) signaling pathway in the presence of an antagonist (AID 1259383). Also: nearly all actives have a fitted effect of over 15% in size. Also: potency is read from the fitted curve at half-maximal effect. The gist of the method:
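Cells are hormone-deprived for 5 days (charcoal-stripped FBS, no phenol red), plated for 24hr, spiked with 10.0nM ICI-182,780, then dosed at 15 concentrations. After 22hr at 37C, ONE-Glo luminescence reports ERE-luciferase activity.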

Assay [4] is described as follows: qHTS assay to identify small molecule agonists of the androgen receptor (AR) signaling pathway in the presence of an antagonist - cell viability counter screen (AID 1259379; active = well fitted curve in the direction sought with a large enough effect in the repeat runs; an effect the other way counts as inactive or inconclusive; also: nearly all actives have a fitted effect of over 25% in size; also: potency is read from the fitted curve at half-maximal effect;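 as to activity change, negative = cytotoxicity: MDA-kb2 human breast cancer cells carrying an MMTV luciferase reporter; series mostly up to about 92 µM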). The gist of the method:
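Fluorescence from CellTiter-Fluor, added after 15 hr and read 1 hr later, gave cell viability. Cells were MDA-kb2 exposed to compounds (15 concentrations) in the presence of 3.0uM nilutamide at 37C, 0% CO2.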

Assay [5] in a line: qHTS assay to identify small molecule antagonists of the estrogen receptor beta (ER-beta) signaling pathway - cell viability counter screen (AID 1259382; active = well fitted curve in the direction sought with a large enough effect in the repeat runs; an effect the other way counts as inactive or inconclusive; also: nearly all actives have a fitted effect of over 55% in size; also: potency is read from the fitted curve at half-maximal effect;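 as to activity change, negative = cytotoxicity: HEK293T cells carrying ER-beta-UAS-bla reporter stimulated with estradiol; series mostly up to about 92 µM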). The gist of the method: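 Following a 6 hr plating period, HEK293T cells carrying a UAS-driven beta-lactamase reporter under ER-beta control received compounds and 1nM E2 (final). After 16 hr at 37C and 2 hr substrate loading, CellTiter-Glo luminescence indicated viability.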

Assay [6] can be described thus: qHTS assay to identify small molecule agonists or antagonists of the thyroid stimulating hormone receptor (TSHR) signaling pathway - wild type cell line counter screen (AID 1259384). The gist of the method:
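Wild-type HEK293 cells were plated 18 h at 37 C/5% CO2, pin-dosed with compound plus Ro20-1724 medium, held 30 min at room temperature, then given cAMP-d2 and anti-cAMP-cryptate; fluorescence was read after 1 h. Fifteen concentrations, triplicate.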

Assay [7] deals with Thyrotropin receptor (Homo sapiens) (UniProt P16473). In words: qHTS assay to identify small molecule antagonists of the thyroid stimulating hormone receptor (TSHR) signaling pathway (AID 1259385). Also: nearly all actives have a fitted effect of over 20% in size. The gist of the method:
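TSHR-HEK293 cells were plated and held 18 h at 37C/5% CO2, then given compound plus Ro20-1724 and stimulated with TSH at 1.5 ng/mL final. After 30 min at room temperature, cAMP was detected with cAMP-d2/anti-cAMP-cryptate (1 h) by fluorescence.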
% is scaled to controls: 0 for no effect and ±100 for the full control effect.

Sequence of Thyrotropin receptor (Homo sapiens) (P16473 whole entry, looked up): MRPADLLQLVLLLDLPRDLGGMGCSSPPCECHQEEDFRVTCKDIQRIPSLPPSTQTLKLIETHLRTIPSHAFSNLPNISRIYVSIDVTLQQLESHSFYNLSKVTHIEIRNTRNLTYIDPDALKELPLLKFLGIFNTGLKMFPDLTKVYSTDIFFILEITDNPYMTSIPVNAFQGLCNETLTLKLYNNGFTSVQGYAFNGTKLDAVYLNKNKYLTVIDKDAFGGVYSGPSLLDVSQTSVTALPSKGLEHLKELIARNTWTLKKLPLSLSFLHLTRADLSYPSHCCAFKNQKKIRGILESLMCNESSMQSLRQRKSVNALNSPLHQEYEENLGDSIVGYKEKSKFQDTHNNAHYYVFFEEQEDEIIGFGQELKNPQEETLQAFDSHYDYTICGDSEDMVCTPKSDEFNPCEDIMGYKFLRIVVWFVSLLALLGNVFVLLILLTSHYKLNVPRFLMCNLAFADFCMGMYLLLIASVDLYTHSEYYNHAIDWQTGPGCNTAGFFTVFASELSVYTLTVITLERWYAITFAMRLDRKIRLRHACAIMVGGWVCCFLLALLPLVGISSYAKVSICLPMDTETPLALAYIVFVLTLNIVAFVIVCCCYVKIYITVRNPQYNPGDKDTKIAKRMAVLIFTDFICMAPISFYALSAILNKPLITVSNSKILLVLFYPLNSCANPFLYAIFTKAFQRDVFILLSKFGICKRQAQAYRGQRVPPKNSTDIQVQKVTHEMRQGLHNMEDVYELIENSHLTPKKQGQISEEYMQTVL
Sequence of Androgen receptor (Homo sapiens) (P10275 whole entry, looked up): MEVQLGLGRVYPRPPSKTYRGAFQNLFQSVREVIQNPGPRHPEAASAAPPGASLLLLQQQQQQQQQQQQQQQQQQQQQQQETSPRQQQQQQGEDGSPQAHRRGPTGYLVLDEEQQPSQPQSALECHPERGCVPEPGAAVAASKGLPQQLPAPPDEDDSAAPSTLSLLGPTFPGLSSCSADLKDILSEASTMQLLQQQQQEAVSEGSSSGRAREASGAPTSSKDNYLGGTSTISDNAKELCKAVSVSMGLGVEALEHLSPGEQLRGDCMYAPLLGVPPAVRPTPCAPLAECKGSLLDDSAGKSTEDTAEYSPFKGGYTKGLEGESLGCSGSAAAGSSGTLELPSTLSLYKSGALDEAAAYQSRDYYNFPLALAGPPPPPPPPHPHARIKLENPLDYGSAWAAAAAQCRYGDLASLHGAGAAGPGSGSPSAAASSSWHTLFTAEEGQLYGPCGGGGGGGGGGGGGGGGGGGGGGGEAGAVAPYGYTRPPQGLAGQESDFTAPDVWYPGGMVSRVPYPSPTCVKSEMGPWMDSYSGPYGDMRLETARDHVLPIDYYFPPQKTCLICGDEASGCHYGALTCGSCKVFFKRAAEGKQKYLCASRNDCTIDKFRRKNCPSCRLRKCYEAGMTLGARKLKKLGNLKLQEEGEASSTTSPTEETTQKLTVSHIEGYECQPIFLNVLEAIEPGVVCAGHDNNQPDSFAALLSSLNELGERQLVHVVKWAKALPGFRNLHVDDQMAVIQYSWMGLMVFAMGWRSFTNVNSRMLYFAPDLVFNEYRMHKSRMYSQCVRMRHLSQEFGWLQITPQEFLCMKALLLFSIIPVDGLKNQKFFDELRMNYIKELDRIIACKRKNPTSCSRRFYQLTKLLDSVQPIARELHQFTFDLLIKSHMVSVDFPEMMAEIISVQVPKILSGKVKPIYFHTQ
Sequence of Estrogen receptor (Homo sapiens) (P03372 whole entry, looked up): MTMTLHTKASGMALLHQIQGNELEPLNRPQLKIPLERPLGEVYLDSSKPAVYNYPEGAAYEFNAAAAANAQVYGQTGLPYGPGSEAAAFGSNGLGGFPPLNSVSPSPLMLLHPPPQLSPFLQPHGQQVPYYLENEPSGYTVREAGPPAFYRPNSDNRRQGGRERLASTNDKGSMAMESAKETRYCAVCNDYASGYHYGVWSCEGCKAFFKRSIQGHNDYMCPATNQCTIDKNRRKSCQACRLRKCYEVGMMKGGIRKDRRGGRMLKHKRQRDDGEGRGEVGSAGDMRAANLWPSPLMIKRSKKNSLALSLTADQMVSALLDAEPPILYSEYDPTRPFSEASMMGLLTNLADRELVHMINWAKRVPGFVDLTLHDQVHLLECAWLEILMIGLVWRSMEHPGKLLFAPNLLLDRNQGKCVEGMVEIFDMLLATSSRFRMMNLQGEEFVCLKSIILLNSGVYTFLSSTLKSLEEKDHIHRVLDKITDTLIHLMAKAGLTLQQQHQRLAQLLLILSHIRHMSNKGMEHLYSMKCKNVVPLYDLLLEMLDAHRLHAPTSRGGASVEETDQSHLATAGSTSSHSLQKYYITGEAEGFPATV

Turning to `COC1=C(OC)C(=O)C(CCCCCCCCCCO)=C(C)C1=O`, the Potency in assay [1] is 23.7 µM (active). The outcome in assay [2] was inactive. For the same compound, the Potency entry in assay [3] was “inactive”.
Turning to `CCCCNS(=O)(=O)c1ccc(C)cc1`, the Potency entry in assay [4] and in assay [1] was “inactive” throughout.
Turning to `CC(C)NC[C@@H](O)COc1ccc(CC(N)=O)cc1`, the Potency entry in assay [4], in assay [5] and in assay [7] was “inactive” in each case. Also, in assay [6], the compound was called inactive.
Take `Nc1ccc(Oc2ccc(Cl)cc2)cc1`: the Potency result in assay [4], in assay [5], in assay [3] and in assay [7] was “inactive” throughout. The compound was classed as inactive in assay [6].
Take `Cc1cc(=O)oc2cc(O)cc(O)c12`: the Potency entry in assay [4], in assay [1] and in assay [5] was “inactive” in each case. The result in assay [2] and in assay [6] was inactive.
For the compound `CCO[C@@H]1O[C@H](C(COCc2ccccc2)OCc2ccccc2)[C@H](OCc2ccccc2)[C@H]1O` (some centres not stated), the Potency entry in assay [4] and in assay [7] was “inactive” throughout. The compound was called inactive in assay [6].
With `Cl[Si](Cl)(c1ccccc1)c1ccccc1`, the Potency entry in assay [4], in assay [1], in assay [3] and in assay [7] was “inactive” each time. Further, the outcome in assay [6] was inactive.
For `CCCc1ccc(OCC(=O)N2CCN(C(=O)COc3ccc(CCC)cc3OC)CC2)c(OC)c1`, the result in assay [2] and in assay [6] was inactive. The Potency entry in assay [5], in assay [3] and in assay [7] was “inactive” throughout.
As to `CC(=O)[C@H]1CC[C@H]2[C@@H]3CCC4=CC(=O)CC[C@]4(C)[C@H]3CC[C@]12C`, the Potency is 60.8 µM (active) in assay [4]; 54.2 µM (active) and 61.1 µM (active) in assay [1]; 54.2 µM (active) and 61.1 µM (active) in assay [5]. For the same compound, the Potency result in assay [3] was “inactive”. The compound was classed as inactive in assay [6].
In the case of `O=C(O)c1cc(-c2ccc(F)cc2F)ccc1O`, the Potency result in assay [4] and in assay [3] was “inactive” each time.
On to `CCCCC/C=C\C/C=C\CCCCCCCC(=O)O`, for which the Potency entry in assay [3] and in assay [7] was “inactive” each time. Further, in assay [6], the compound was classed as inactive.
`CC(N=C(NC#N)Nc1ccncc1)C(C)(C)C` (configuration not stated): the Potency result in assay [1], in assay [5] and in assay [7] was “inactive” in each case. For the same compound, the result in assay [6] was inactive.
As to `COC(=O)Nc1nc2ccc(C(=O)c3ccccc3)cc2[nH]1`, the outcome in assay [2] and in assay [6] was inactive. Also, the Potency result in assay [5] and in assay [3] was “inactive” in each case.
For `Cc1cc(C)c(/C=C2\C(=O)Nc3ccccc32)[nH]1`, the Potency result in assay [4], in assay [5] and in assay [3] was “inactive” each time. Besides, the Potency in assay [1] was 11.9 µM (active). In addition, the result in assay [2] was inactive.
Regarding `COc1cc(/C=C/c2ccccc2)oc(=O)c1`, the Potency result in assay [5], in assay [3] and in assay [7] was “inactive” each time. Moreover, the result in assay [6] was inactive.
Consider `NC[C@H]1O[C@H](O[C@H]2[C@H](O[C@@H]3O[C@H](CO)[C@@H](O)[C@H]3O)C(O)[C@H](N)C[C@@H]2N)[C@H](N)[C@@H](O)[C@@H]1O` (some centres not stated), for which the activity change, negative = cytotoxicity is 2.75% [at 8.39 µM] in assay [4], 1.6% [at 8.39 µM] in assay [1] and 0.11% [at 8.39 µM] in assay [5]. Further, the cAMP activity change in assay [6] was -9.73% [at 8.39 µM]. The activity change, negative = inhibition in assay [7] is -4.82% [at 8.39 µM].
`Cc1nc2n(c(=O)c1CCN1CCC(c3noc4cc(F)ccc34)CC1)CCCC2`: the Potency entry in assay [4], in assay [5] and in assay [3] was “inactive” in each case. In addition, the compound was classed as inactive in assay [6].
On to `C=C(CC)C(=O)c1ccc(OCC(=O)O)c(Cl)c1Cl`, for which the Potency was 60.7 µM (active) in assay [4], 48.2 µM (active) in assay [1] and 60.7 µM (active) in assay [5]. Also, the Potency result in assay [3] and in assay [7] was “inactive” each time. Moreover, the compound was classed as inactive in assay [6].
For `COc1ccc(-c2coc3cc(O)ccc3c2=O)cc1`, the Potency result in assay [4], in assay [1], in assay [5] and in assay [7] was “inactive” each time. Further, the Potency in assay [3] was 1.09 µM (active). Moreover, the call in assay [6] was inactive.
Regarding `CC(C)=CCNc1ncnc2c1ncn2[C@@H]1O[C@H](CO)[C@@H](O)[C@H]1O`, the Potency entry in assay [4], in assay [3] and in assay [7] was “inactive” each time. Besides, the results for the Potency in assay [1] and in assay [5] were 13.3 µM (active) and 11.9 µM (active), respectively. Further, the result in assay [2] and in assay [6] was inactive.
Turning to `CC1(C)[C@@H](O)CC[C@]2(C)[C@H]3C(=O)C=C4[C@@H]5C[C@@](C)(C(=O)O)CC[C@]5(C)CC[C@@]4(C)[C@]3(C)CC[C@@H]12`, the Potency result in assay [4] and in assay [3] was “inactive” each time. The result in assay [2] and in assay [6] was inactive.
For the compound `OCCN1CCN(CCCN2c3ccccc3Sc3ccc(C(F)(F)F)cc32)CC1`, in assay [6], the compound was classed as inactive. Moreover, the Potency entry in assay [7] was “inactive”.
`Cc1cc(-n2nc3ccc(Cl)cc3n2)c(O)c(C(C)(C)C)c1`: the Potency result in assay [4], in assay [5] and in assay [7] was “inactive” throughout. Also, in assay [6], the call was inactive.
With `Nc1cc(Cl)c(O)c(Cl)c1`, the Potency entry in assay [4], in assay [1], in assay [5] and in assay [3] was “inactive” in each case. Further, the result in assay [2] was inactive.
`S=c1nccc[nH]1`: the Potency entry in assay [4], in assay [1] and in assay [5] was “inactive” each time.
For `CC(C)=CCC1=C(O)c2ccccc2C(=O)C1=O`, the Potency entry in assay [3] was “inactive”.
With `Clc1nnc(Cl)c2ccccc12`, the Potency in assay [4] was 15.3 µM (active). For the same compound, the Potency result in assay [5] was “inactive”.
Consider `CC(C)(C)c1ccc(C(O)CCCN2CCC(C(O)(c3ccccc3)c3ccccc3)CC2)cc1` (configuration not stated), for which, in assay [5], the Potency result is “inactive”. For the same compound, in assay [6], the result was inactive.
With `CCCCCCCC`, the Potency entry in assay [4], in assay [1], in assay [5], in assay [3] and in assay [7] was “inactive” each time. Moreover, the result in assay [6] was inactive.
For `CCc1oc2ccccc2c1C(=O)c1cc(I)c(O)c(I)c1`, the Potency result in assay [3] and in assay [7] was “inactive” each time. The outcome in assay [6] was inactive.
Regarding `CC(C)CCOC(=O)/C=C/c1ccccc1`, the Potency entry in assay [4], in assay [1] and in assay [5] was “inactive” throughout. Moreover, in assay [6], the result was inactive.
Turning to `C[C@@H](O)[C@H](N)C(=O)O`, the results for the activity change, negative = cytotoxicity in assay [4] and in assay [5] were -0.428% [at 19 µM] and 0.119% [at 19 µM], respectively.
As for `Oc1c(I)cc(Cl)c2cccnc12`, the Potency in assay [4] was 48.5 µM (active). For the same compound, the result in assay [2] was inactive.
As for `CCCCCCCCCCCCCC[N+](C)(C)C`, the Potency was 26.4 µM (active) and 27.3 µM (active) in assay [1]; 26.4 µM (active) and 30.6 µM (active) and 33.5 µM (active) in assay [5].
In the case of `CNC(=O)c1ccccc1Sc1ccc2c(/C=C/c3ccccn3)n[nH]c2c1`, the Potency in assay [4] is 26.6 µM (active). In assay [6], the outcome was inactive. Also, the Potency entry in assay [7] is “inactive”.
